Shown is part of a subset that was picked to be rich in hits.
DUX4 txn inh: DUX4-mediated transcription inhibition; 293T-iDUX4 ZSCAN4-Gaussia luciferase reporter, 24 h; active compounds read low; activity change, negative = inhibition, % (no concentration beside the values); 0.8% of 37,000 active; AID 1224904;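 active = mean inhibition of at least 10% in the main channel, exceeding the control channel by a set limit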;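 note: 0% = median of neutral control wells and -100% = median of positive control wells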
Numbers without * were called inactive; ! = not confirmed by another sample.

SMILES	DUX4 txn inh
CN(C)CC(=O)Nc1ccc2c(c1)[C@H]1C[C@H](CC(=O)NCc3ccc(-c4ccccc4)cc3)O[C@@H](CO)[C@H]1O2	-9
O=C(Nc1cccc(Cl)c1)N1C[C@@H]2[C@H](c3ccccc31)[C@H](CO)N2C(=O)c1cccnc1	1
O=C1N[C@H](c2ccccc2)COCc2cnnn2CC[C@H]1Cc1ccc(-c2ccccc2)cc1	-1
C/C=C/c1ccc([C@@H]2[C@@H](CO)N3CCCCN(C(=O)Nc4cc(F)ccc4F)C[C@@H]23)cc1	-13*
OC[C@@H]1[C@@H](c2ccc(-c3cccc(F)c3)cc2)[C@H]2CN(Cc3cncnc3)CCCCN12	4
Cc1ccccc1-c1ccc([C@@H]2[C@H]3CN(S(C)(=O)=O)CCCCN3[C@H]2CO)cc1	7
COc1ccc(NC(=O)N2C[C@@H]3N[C@H](C2)C3c2ccc(-c3cccnc3)cc2)cc1 (stereo partly drawn)	16
CCCNC(=O)C[C@H]1CC[C@@H]2[C@@H](COc3ccc(NC(=O)c4ccc(Cl)cc4)cc3C(=O)N2C)O1	1
O=C(C1CC1)N1CCCCN2[C@H](CO)[C@H](c3ccc(-c4cccc(F)c4)cc3)[C@@H]2C1	-22*
O=C(Nc1ccccc1F)N1CCCCN2[C@H](CO)[C@H](c3ccc(C#Cc4cccnc4)cc3)[C@H]2C1	-36*
COc1ccc2c3c(n(C)c2c1)[C@H](CO)N(CC1CC1)CC31CCN(C(=O)CC2CC2)CC1	-4
O=C(C[C@@H]1C[C@H]2c3cc(NC(=O)CC4CC4)ccc3O[C@H]2[C@H](CO)O1)NCc1cc(F)ccc1F	-3
COc1cccc(S(=O)(=O)N[C@H]2C=C[C@H](CC(=O)NCc3ccncc3)O[C@H]2CO)c1	6
Cc1ccc(-c2ccc([C@@H]3[C@@H](CO)N4C(=O)CN(C(=O)c5ccc(F)cc5)C[C@H]34)cc2)cc1	-2
CCCC(=O)N1CC2(CN(C(C)=O)C2)c2c(n(C)c3cc(OC)ccc23)[C@@H]1CO	7
CO[C@@H]1CN(C)C(=O)c2ccc(NC(=O)C3CCOCC3)cc2OC[C@H](C)N(Cc2cccnc2)C[C@@H]1C	1
COc1cccc(CN2C[C@@H]3N[C@H](C2)C3c2ccc(-c3ccncc3)cc2)c1 (stereo partly drawn)	-26*!
COCC(=O)Nc1ccc2c(c1)C(=O)N(C)[C@H]1CC[C@@H](CC(=O)NC3CCCC3)O[C@H]1CO2	5
OC[C@H]1Nc2ccc(-c3cccc(F)c3)cc2[C@H]2[C@@H]1CCN2Cc1ccc(F)cc1	-32*
Cc1noc(C)c1NC(=O)Nc1ccc2c(c1)C(=O)N([C@@H](C)CO)C[C@@H](C)[C@@H](CN(C)C(=O)NC1CCCCC1)OCCCC[C@@H](C)O2	3
C[C@H]1CNC(=O)[C@@H](Cc2ccc(C(F)(F)F)cc2)CCn2nncc2COC1	-6
C[C@H]1CN([C@@H](C)CO)C(=O)c2c(c3ccccc3n2C)-c2ccccc2CO[C@@H]1CN(C)Cc1cccc(C(=O)O)c1	3
OC[C@@H]1[C@H](c2ccc(C#Cc3ccccc3)cc2)[C@@H]2CN(CC3CCOCC3)CCCCN12	8
OC[C@@H]1[C@H](c2ccc(C#Cc3ccccc3F)cc2)[C@@H]2CN(Cc3cncnc3)CCCCN12	-5
CC(=O)N(C)C[C@H]1OCc2ccccc2-c2ccccc2C(=O)N([C@H](C)CO)C[C@@H]1C	8
SMILES	DUX4 txn inh
N#Cc1cccc(-c2ccc(C3[C@@H]4CN(C(=O)C5CCOCC5)C[C@H]3N4)cc2)c1 (stereo partly drawn)	1
COc1ccc(CN2CC3(C2)CN(C(=O)Nc2ccc(F)cc2)[C@@H](CO)c2[nH]c4cc(OC)ccc4c23)cc1	-39*
O=C(C1CCCCC1)N1C[C@H]2[C@@H](c3ccccc31)[C@H](CO)N2CC1CCOCC1	-5
O=C(C[C@H]1C[C@@H]2c3cc(NC(=O)CC4CC4)ccc3O[C@@H]2[C@@H](CO)O1)NCCc1ccccc1	-3
O=C(C[C@H]1C[C@H]2c3cc(NC(=O)Cc4ccncc4)ccc3O[C@H]2[C@H](CO)O1)NCc1ccc(-c2ccccc2)cc1	-68*
CC(C)NC(=O)N1CC[C@H]2[C@@H]1c1cc(C#Cc3cccnc3)ccc1N(C)[C@H]2CO	5
CN(C)C(=O)c1cccc(-c2ccc([C@@H]3[C@@H](CO)N4CCCCN(C(=O)C5CCC5)C[C@H]34)cc2)c1	29
COCC#Cc1ccc([C@@H]2[C@H]3CN(C(=O)Nc4cc(F)ccc4F)CC(=O)N3[C@H]2CO)cc1	14
CN(C)C(=O)c1cccc(-c2ccc(C3[C@H]4CNC[C@@H]3N4Cc3ccc4c(c3)OCO4)cc2)c1 (stereo partly drawn)	8
C[C@H](CO)N1C[C@H](C)[C@@H](CN(C)Cc2ccc(C(F)(F)F)cc2)OCc2cnnn2CCCC1=O	6
C[C@@H]1CCCCO[C@@H](CN(C)S(=O)(=O)c2ccccc2)[C@H](C)CN([C@@H](C)CO)C(=O)c2cc(NS(C)(=O)=O)ccc2O1	-4
COc1ccc(NC(=O)N[C@@H]2CC[C@@H](CCNC(=O)c3ccccc3F)O[C@H]2CO)cc1	-1
O=C(c1cccc(F)c1)N1CCCCN2[C@H](CO)[C@H](c3ccc(-c4ccccc4)cc3)[C@H]2C1	3
COc1ccc(NC(=O)Nc2ccc3c(c2)[C@H]2C[C@@H](CC(=O)NCCc4ccccc4)O[C@@H](CO)[C@H]2O3)cc1	-1
CO[C@H]1CN(C)C(=O)c2ccc(NC(=O)Nc3cccc(Cl)c3)cc2OC[C@@H](C)NC[C@H]1C	-6
O=S(=O)(c1ccccc1F)N1C[C@@H]2N[C@H](C1)C2c1ccc(-c2cncnc2)cc1 (stereo partly drawn)	-14*
C[C@@H]1CN([C@H](C)CO)C(=O)c2c(c3ccccc3n2C)-c2ccccc2CO[C@H]1CN(C)Cc1cccc(F)c1	-35*
C[C@H]1COCn2nncc2CCCC(=O)N1	-4
Cc1cccc(-c2ccc([C@@H]3[C@@H](CO)N4C(=O)CN(C(=O)c5cnccn5)C[C@@H]34)cc2)c1	1
COc1ccc2c3c(n(C)c2c1)[C@@H](CO)N(CC1CC1)CC31CN(C(=O)c2ccc(F)cc2)C1	-26*
O=S(=O)(c1ccccc1)N1CCCCN2[C@H](CO)[C@H](c3ccc(C#CC4CCCC4)cc3)[C@@H]2C1	23
CN(C)CCCNC(=O)C[C@H]1CC[C@@H]2[C@H](COc3ccc(NC(=O)c4cccc(F)c4)cc3C(=O)N2C)O1	2
CCCNC(=O)N1CC2(C1)CN(C(C)=O)[C@H](CO)c1[nH]c3cc(OC)ccc3c12	6
CC(=O)N1[C@@H](CO)[C@@H]2c3ccccc3N(C(=O)c3ccccc3)C[C@@H]21	0
C[C@H](CO)N1C[C@H](C)[C@@H](CN(C)C(=O)c2ccccc2)OCCCC[C@H](C)Oc2ccc(NS(=O)(=O)c3ccc(F)cc3)cc2C1=O	2

Assay outcomes (PubChem BioAssay)
